# An excerpt weighted towards active compounds, which were near 3.2% of everything screened.
# GDH-TPI counter-1: GDH-TPI coupling enzyme inhibitors, primary screen, artefact control for M. tuberculosis FBA inhibitor project, biochemical, absorbance, full deck; inhibition, % at 4.8 µM; AID 588335, 2011; 360,000 compounds, 1.2% hits; GDH-TPI coupled enzyme counterscreen, NADH absorbance; in the data active = inhibition above about 30%;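 note: 0% = DMSO wells and 100% = wells lacking the enzyme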
# Mtb FBA inh: Mtb FBA enzyme inhibitors, primary screen, biochemical, fluorescence, strain H37Rv; AID 588726, 2011; 360,000 compounds, 2.3% hits; inhibition, % at 1 µM; purified M. tuberculosis FBA, fluorescence read-out; Fructose-bisphosphate aldolase (Mycobacterium tuberculosis (strain ATCC 25618 / H37Rv)), …;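 note: 0% = vehicle and 100% = reference inhibitor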
# Mtb betalactam: beta-lactam sensitization of Mtb H37Rv, H37Rv; 330,000 compounds, 0.27% hits; inhibition, % at 25 µM; AID 434955, 2010; M. tuberculosis H37Rv growth with meropenem, percent inhibition; call rule not given here;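 note: growth measured after seven days incubation then overnight dye step; 0% = bacteria only wells and 100% = bacteria with antibiotic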
# SSB-PriA inh: inhibitors of Klebsiella pneumoniae PriA binding to SSB C-terminal tail, primary screen, biochemical, AlphaScreen. PriA–SSB C-terminal tail interaction (Klebsiella pneumoniae). AlphaScreen SSBct-PriA binding, biotinylated peptide. inhibition, % at 33 µM. 430,000 compounds, 0.6% hits. AID 1272365, 2023; in the data active = inhibition mostly above about 37%, no sharp cut-off; inactive = mostly below about 20%;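 note: plate controls were negative control peptide for no effect and reference peptide for full effect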
# Rv3671c inh: Rv3671c serine protease inhibitors, primary screen, biochemical, fluorescence polarization, M. tuberculosis H37Rv; P9WHR9; 320,000 compounds, 0.048% hits; inhibition, % at 5.96 µM; in the data active = inhibition above about 38%;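 note: extracellular domain of Rv3671c used as enzyme; 0% = enzyme with DMSO and 100% = no enzyme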
# Target sequence (P9WHR9 whole entry, looked up, the tested form may be a part): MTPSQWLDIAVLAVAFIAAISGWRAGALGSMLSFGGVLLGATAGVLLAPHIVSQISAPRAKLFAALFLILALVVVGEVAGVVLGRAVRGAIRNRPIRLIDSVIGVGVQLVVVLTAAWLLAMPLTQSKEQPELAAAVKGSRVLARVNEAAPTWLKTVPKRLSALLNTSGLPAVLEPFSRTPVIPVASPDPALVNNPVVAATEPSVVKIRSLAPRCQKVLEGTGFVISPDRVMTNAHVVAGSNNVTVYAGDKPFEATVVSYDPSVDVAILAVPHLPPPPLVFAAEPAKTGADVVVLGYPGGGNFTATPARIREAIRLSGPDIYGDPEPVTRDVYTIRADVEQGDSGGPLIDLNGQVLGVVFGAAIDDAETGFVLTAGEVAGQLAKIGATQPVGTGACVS
# UGM FP inh: M. tuberculosis UGM enzyme inhibitors, primary screen, biochemical, fluorescence polarization, single point. 320,000 compounds, 0.06% hits. purified UGM, fluorescence polarization probe displacement. UDP-galactopyranose mutase (Mycobacterium tuberculosis (strain ATCC 25618 / H37Rv)), …. inhibition, % at 10 µM; in the data active = inhibition above about 10%, passing the limit was not always enough; inconclusive = no clear call, values can overlap the other calls
# Mtb FBA inh conf: M. tuberculosis aldolase blockers, biochemical, fluorescence, strain H37Rv, confirmation; purified M. tuberculosis FBA, fluorescence read-out; inhibition, % at 1 µM; 5,600 compounds, 78% hits; shares compounds with Mtb FBA inh;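 note: 0% = vehicle wells and 100% = reference inhibitor wells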
# GDH-TPI counter-2: GDH-TPI coupling enzyme inhibitors, artefact control for M. tuberculosis FBA inhibitor project, biochemical, fluorescence, high throughput; inhibition, % at 1 µM; GDH-TPI coupled enzyme counterscreen; 5,600 compounds, 81% hits; shares compounds with Mtb FBA inh; in the data active = inhibition above about 10%
# An asterisk follows results filed as active; u = inconclusive; x = not tested or not shown; + = active, no number. Cut-off read from the data, not from the text of the source, unless noted: active = inhibition above about 27%; inactive = the rest.
SMILES,GDH-TPI counter-1,Mtb FBA inh,Mtb betalactam,SSB-PriA inh,Rv3671c inh,UGM FP inh,Mtb FBA inh conf,GDH-TPI counter-2
CCOC(=O)c1sc2nc(C)nc(NCCc3ccccn3)c2c1C,3,71*,-1,-13,-2,1,22,12*
CC(=O)Nc1c(-c2ccccc2)nc2ncccn12,15,42*,-7,-33,-1,2,40*,30*
CCCCn1c(NS(=O)(=O)c2ccccc2)c(C(=O)OCC)c2nc3ccccc3nc21,16,53*,-10,33,-102,2,194*,151*
Cc1ccc2cc(-c3noc(C4CCCO4)n3)c(=O)[nH]c2c1 (stereo not drawn),16,37*,-3,-13,6,1,42*,45*
Cc1cc(C)n2ncc(C(=O)NCc3ccc(Cl)cc3)c2n1,5,34*,-4,-9,5,0,118*,89*
COc1ccc(-c2cn3cc(Cl)ccc3n2)cc1OC,16,57*,18,-8,3,-2,72*,47*
Nc1cnccc1C(=O)O,9,6,36,-7,-3,4,x,x
COc1ccc(-c2csc3ncnc(N4CCN(Cc5ccc6c(c5)OCO6)CC4)c23)cc1,x,x,x,-2,x,x,x,x
O=C(C=C1NC2(CCCC2)Cc2ccccc21)C(=O)NN=Cc1ccc(O)c(O)c1,x,x,x,26,x,x,x,x
O=C(COc1cccc2c1CCN(Cc1ccc(Br)cc1)C2=O)N1CCCCCC1,x,x,x,-10,x,x,x,x
O=C(COC(=O)Cn1cnc2ccccc21)NCCc1ccc(Cl)cc1,-3,56*,-2,0,-7,-1,46*,36*
CCOc1ccc(-c2nc(C#N)c(NC3CC3)o2)cc1,8,96*,-6,-3,-8,0,-3,-7
Cn1c(-c2ccc(C=O)s2)nc2c3ccccc3c3ccccc3c21,24,53*,-7,-7,-6,2,37*,37*
COc1ccc(NC(=O)Cc2csc(NC(=O)Nc3ccccc3OC)n2)cc1,12,4,x,x,x,x,x,x
CSc1cccc(NC(=O)COc2cc(C)nc(N3CCCC3)n2)c1,x,x,x,11,x,x,x,x
Cc1ccc(C(=O)NC2CC(C)(C)NC(C)(C)C2)cc1,3,2,-1,-9,0,3,x,x
O=C1CCCCN1c1ccc(NS(=O)(=O)Cc2cc(F)ccc2F)cc1,x,x,x,-9,x,x,x,x
Cc1ccc(S(=O)(=O)Nc2ccccc2C(=O)NCc2cccnc2)cc1,-2,51*,4,-8,-5,-1,59*,48*
CC(C)NC(=O)CSc1cccc2cccnc12,x,x,x,34,x,x,x,x
CCCCN(C)CCNC(=O)c1c[nH]c2ccc(S(=O)(=O)N(CC)CC)cc2c1=O,21,29*,-1,-3,6,3,51*,52*
COCCNc1nnc(SC(C)C(=O)Nc2ccc(-c3nc4ccc(C)cc4s3)cc2)s1 (stereo not drawn),29,40*,13,-6,-28,1,+,+
COc1ccc(NC(=O)NCCCn2nc(-c3cccs3)ccc2=O)cc1,x,x,x,-7,x,x,x,x
O=C(NC1CC1)c1ccc2c(c1)N(Cc1ccc(Cl)cc1)CCS2,7,106*,3,9,7,3,54*,48*
CCc1cc(=O)oc2cc(OCC(=O)N3C[C@H]4C[C@H](C3)c3cccc(=O)n3C4)ccc12,x,x,x,-7,x,x,x,x
COc1cc2nc(SCC(=O)NCc3ccccc3Cl)n3nc(C)nc3c2cc1OC,x,x,x,-10,x,x,x,x
SMILES,GDH-TPI counter-1,Mtb FBA inh,Mtb betalactam,SSB-PriA inh,Rv3671c inh,UGM FP inh,Mtb FBA inh conf,GDH-TPI counter-2
O=C1N=C(N2CCN(Cc3ccc(F)cc3)CC2)S/C1=C\c1cccc(O)c1,x,x,x,10,x,x,x,x
COC(=O)c1ccccc1C(=O)N(Cc1cccnc1)c1nc2c(Cl)cccc2s1,x,x,x,19,x,x,x,x
Cc1c(-c2ccnc3cc(C(=O)O)nn23)cnn1C,12,79*,-7,-7,1,-4,22,17*
Cc1ccc(S(=O)(=O)c2cc3c(=O)n4ccccc4nc3n(C)c2=N)cc1,13,40*,-2,-1,12,0,52*,42*
CN1CCCc2cc3c(C(F)(F)F)cc(=O)oc3nc21,8,30*,-1,3,4,1,130*,111*
CCc1cc(=O)oc2cc(C)cc(OC(C)C(=O)NCCCN3CCOCC3)c12 (stereo not drawn),4,59*,6,1,-4,0,85*,60*
Cc1ccc(S(=O)(=O)c2c(NS(=O)(=O)c3ccccc3)n(Cc3ccccc3)c3nc4ccccc4nc23)cc1,x,x,x,46,x,x,x,x
O=C1CC(O)(C(F)(F)F)Oc2c1ccc1ccccc21 (stereo not drawn),2,12,7,-4,4,1,x,x
Cn1c(-c2ccccn2)nn(CCNC(=O)c2cc(=O)c3ccccc3o2)c1=O,x,x,x,7,x,x,x,x
Cc1ccc(S(=O)(=O)N(C)Cc2ccc(C(=O)NN=Cc3ccc(OC(F)F)cc3OC(F)F)cc2)cc1,x,x,x,1,x,x,x,x
O=C(c1cnccn1)N1CCC(Cc2n[nH]c(=O)n2-c2ccccc2F)CC1,x,x,x,-1,x,x,x,x
O=C(Cc1cccc2ccccc12)Nc1ccc(O)cc1C(=O)O,4,32*,-3,0,3,-3,4,1
O=c1c(-c2ccc3c(c2)OCCO3)coc2c(CN3CCOCC3)c(O)ccc12,8,14,-3,-28,-3,0,x,x
Cc1ccn2c(=O)c(C(=O)O)cnc2c1,34*,92*,-9,-13,1,3,92*,83*
O=C(NC[C@@](O)(c1ccco1)C1CC1)c1ccccc1C(F)(F)F,x,x,x,-8,x,x,x,x
CNc1cncc(-c2ccc(OC)c(OC)c2)n1,20,58*,x,x,x,x,78*,63*
O=C(NC1CCCC1)c1ccc2c(c1)N(Cc1ccccc1)CCS2,9,90*,0,-3,7,1,103*,116*
CCCc1cc(=O)oc2cc(C)cc(OCC(=O)O)c12,17,97*,-6,-2,0,3,144*,109*
COc1ccc(/C=N\NC(=O)Cc2ccc([N+](=O)[O-])cc2)cc1,x,x,x,-2,x,x,x,x
